# Reference: the supplement of paper PMC11006884
# The full data set covers some 6,500 targets. This sample favours those with a hit. About 2% of all pairs of compound and target were hits. A number with no mark means an inactive call.
# Compound: COC(=O)C#Cc1ccccc1 [methyl 3-phenylpropiolate]
# Assay: log2 ratio of iodoacetamide-alkyne labeling of the cysteine site, DMSO over compound (competition); higher = stronger covalent engagement of the cysteine by the compound, active = 1 or more
# Details: 500 µM; treatment time 1 h; system: HEK293T cell lysate
# Outline: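 After 1 h at ambient temperature with vehicle or electrophile (500 µM), HEK293T lysate (2 mg/mL) was labelled for 1 h with iodoacetamide alkyne and clicked to sCIP-TMT reagents. Pooled samples were trypsin-digested overnight at 37 °C, streptavidin-enriched, acid-eluted and analysed by Orbitrap Eclipse LC-MS/MS with FAIMS, then quantified in FragPipe over three replicates with duplicate channels. A cysteine's log2 competition ratio is its mean control-channel over mean compound-channel reporter intensity. Cysteines quantified in only one replicate were not included.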
# Sequence of UniProt Q9ULL5 (Q9ULL5 whole entry, looked up): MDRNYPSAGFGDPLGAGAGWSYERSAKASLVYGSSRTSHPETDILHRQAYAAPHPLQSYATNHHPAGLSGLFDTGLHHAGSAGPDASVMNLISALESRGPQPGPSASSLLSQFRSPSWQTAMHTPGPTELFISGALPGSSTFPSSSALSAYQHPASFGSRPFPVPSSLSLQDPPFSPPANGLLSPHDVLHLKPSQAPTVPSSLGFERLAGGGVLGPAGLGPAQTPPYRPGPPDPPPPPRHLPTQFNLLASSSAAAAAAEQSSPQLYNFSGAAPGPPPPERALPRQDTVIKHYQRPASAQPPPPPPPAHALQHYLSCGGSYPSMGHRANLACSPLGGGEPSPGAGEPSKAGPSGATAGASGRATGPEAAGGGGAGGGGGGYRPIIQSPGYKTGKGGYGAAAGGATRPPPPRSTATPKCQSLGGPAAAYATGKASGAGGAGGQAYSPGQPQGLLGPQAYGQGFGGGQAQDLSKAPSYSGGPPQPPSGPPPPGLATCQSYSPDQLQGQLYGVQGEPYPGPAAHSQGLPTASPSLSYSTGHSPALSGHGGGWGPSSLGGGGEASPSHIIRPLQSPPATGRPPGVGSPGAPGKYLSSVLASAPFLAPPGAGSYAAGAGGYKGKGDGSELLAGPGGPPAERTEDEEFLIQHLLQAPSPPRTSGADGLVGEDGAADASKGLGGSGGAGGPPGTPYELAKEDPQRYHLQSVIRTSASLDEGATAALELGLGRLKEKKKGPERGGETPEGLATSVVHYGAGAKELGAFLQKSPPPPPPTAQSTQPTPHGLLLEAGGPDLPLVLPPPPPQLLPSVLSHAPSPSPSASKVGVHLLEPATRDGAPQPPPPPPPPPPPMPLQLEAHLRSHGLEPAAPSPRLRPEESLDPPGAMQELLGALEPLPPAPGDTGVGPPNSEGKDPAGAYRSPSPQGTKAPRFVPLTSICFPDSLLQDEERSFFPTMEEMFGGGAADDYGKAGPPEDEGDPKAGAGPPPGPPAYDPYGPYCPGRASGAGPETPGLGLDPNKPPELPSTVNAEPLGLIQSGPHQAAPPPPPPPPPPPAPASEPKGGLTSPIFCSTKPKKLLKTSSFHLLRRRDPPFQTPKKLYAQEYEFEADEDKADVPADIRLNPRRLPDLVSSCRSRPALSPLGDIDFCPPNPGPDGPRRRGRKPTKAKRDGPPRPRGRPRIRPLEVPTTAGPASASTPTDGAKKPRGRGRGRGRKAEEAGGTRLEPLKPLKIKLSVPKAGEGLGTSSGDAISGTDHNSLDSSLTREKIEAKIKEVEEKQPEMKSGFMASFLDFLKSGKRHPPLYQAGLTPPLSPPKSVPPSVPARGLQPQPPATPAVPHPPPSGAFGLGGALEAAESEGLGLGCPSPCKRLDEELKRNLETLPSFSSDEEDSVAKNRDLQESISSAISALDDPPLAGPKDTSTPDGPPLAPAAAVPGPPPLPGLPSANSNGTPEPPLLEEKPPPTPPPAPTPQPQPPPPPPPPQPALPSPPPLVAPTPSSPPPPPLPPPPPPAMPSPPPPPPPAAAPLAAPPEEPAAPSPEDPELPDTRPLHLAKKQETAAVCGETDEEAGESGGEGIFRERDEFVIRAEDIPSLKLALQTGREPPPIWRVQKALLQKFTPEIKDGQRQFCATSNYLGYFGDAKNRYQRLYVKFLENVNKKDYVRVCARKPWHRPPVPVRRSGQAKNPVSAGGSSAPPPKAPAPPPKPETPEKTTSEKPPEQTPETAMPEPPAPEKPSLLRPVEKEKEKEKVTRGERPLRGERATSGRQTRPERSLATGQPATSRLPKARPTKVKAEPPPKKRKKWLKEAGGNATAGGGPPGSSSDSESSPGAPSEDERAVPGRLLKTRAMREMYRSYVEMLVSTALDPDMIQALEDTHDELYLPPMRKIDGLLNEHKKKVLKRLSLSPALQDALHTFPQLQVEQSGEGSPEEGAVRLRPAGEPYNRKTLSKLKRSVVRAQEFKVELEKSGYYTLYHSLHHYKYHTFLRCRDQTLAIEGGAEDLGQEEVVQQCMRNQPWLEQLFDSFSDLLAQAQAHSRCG
# Sequence of UniProt Q9NVC6 (Q9NVC6 whole entry, looked up): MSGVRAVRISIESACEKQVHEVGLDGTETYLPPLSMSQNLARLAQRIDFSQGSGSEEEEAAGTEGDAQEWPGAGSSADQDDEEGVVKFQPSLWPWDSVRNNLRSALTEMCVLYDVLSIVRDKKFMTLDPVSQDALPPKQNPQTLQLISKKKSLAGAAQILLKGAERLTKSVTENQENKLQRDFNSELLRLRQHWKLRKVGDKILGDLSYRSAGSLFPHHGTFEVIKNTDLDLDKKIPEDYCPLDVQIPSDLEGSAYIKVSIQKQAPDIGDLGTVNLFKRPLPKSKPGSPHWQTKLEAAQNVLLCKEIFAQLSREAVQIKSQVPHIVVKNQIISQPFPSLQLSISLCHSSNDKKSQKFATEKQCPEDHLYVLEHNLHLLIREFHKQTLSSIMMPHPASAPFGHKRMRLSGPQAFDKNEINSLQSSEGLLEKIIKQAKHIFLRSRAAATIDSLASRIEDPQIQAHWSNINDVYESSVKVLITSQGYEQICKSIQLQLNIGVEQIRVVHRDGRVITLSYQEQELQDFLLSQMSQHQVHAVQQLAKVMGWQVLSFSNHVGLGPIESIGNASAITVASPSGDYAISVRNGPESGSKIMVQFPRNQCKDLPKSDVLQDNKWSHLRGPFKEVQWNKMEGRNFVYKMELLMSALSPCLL
# Sequence of UniProt Q9NY93 (Q9NY93 whole entry, looked up): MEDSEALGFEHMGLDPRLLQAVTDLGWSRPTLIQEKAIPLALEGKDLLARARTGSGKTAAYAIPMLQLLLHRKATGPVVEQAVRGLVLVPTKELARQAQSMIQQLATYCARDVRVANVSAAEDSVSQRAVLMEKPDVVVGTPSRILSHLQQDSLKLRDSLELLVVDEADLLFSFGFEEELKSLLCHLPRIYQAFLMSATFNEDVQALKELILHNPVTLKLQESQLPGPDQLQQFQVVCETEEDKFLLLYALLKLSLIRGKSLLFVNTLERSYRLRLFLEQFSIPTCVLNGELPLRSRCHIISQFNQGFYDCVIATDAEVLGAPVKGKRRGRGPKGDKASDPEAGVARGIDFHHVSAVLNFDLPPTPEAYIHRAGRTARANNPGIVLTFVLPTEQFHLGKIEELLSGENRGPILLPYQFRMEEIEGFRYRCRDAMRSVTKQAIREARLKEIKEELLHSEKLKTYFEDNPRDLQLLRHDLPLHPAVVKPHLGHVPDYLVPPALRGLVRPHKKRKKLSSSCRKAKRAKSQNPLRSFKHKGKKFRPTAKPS
# Sequence of UniProt Q9BUJ2 (Q9BUJ2 whole entry, looked up): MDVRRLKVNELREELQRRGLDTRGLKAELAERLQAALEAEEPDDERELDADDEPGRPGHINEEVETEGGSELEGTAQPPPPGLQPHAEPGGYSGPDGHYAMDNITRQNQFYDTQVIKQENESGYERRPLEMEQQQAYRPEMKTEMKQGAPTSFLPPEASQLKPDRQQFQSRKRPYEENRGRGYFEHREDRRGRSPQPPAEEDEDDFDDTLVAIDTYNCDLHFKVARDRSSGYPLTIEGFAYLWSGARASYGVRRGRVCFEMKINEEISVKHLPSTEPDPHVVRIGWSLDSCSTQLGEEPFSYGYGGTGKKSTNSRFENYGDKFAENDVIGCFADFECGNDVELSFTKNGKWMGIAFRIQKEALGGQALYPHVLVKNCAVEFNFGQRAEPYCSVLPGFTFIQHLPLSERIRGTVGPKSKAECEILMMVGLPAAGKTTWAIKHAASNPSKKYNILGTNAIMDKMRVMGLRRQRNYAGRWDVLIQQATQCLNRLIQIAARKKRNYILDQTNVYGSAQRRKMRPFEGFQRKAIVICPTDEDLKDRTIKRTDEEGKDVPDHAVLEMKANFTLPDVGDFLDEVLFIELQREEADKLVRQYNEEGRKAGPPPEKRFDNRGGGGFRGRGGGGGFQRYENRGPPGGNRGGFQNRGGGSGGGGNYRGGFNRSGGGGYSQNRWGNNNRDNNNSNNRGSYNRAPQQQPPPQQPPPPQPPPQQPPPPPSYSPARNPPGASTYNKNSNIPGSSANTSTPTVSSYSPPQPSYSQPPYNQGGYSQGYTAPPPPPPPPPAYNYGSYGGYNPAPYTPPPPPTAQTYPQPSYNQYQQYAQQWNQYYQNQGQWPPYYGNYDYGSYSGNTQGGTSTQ
# Sequence of UniProt Q9UGP8 (Q9UGP8 whole entry, looked up): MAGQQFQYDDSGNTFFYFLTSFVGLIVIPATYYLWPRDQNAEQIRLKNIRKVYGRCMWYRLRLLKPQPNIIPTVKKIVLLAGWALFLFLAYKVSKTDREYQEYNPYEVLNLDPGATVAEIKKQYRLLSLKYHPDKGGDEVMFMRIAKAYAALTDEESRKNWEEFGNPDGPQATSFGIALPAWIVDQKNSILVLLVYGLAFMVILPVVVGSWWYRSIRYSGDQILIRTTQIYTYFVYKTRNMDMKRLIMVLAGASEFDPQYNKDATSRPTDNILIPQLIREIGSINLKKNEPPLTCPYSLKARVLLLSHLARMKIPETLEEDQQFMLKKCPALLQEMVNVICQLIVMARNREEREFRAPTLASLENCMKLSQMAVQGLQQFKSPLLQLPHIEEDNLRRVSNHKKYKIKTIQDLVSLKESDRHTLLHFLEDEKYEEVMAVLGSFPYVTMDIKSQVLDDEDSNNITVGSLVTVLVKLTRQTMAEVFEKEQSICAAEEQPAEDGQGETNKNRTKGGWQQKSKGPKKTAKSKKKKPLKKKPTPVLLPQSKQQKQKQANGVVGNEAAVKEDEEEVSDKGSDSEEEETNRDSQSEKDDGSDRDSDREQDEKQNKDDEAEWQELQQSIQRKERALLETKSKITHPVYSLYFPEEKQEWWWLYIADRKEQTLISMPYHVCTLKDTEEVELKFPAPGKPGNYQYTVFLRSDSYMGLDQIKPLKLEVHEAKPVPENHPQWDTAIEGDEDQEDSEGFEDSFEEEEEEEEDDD
# Sequence of UniProt Q9UMS0 (Q9UMS0 whole entry, looked up): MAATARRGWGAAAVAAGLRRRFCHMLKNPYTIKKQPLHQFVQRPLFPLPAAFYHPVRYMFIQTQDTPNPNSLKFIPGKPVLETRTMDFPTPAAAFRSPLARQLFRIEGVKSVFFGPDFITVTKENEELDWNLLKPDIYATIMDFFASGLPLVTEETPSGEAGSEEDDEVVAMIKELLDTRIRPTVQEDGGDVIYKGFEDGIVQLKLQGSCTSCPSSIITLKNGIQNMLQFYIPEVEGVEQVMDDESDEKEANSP
row,Target,log2 ratio of iodoacetamide-alkyne labeling
1,MIOS C321 (UniProt Q9NXC5),0.126
2,ANAPC1 C1412 (UniProt Q9H1A4),0.0508
3,UniProt Q9UPN4_C218,0.212
4,TRABD C287 (UniProt Q9H4I3),0.0519
5,PRPF19 C230 (UniProt Q9UMS4),0.231
6,ATXN10 C354 (UniProt Q9UBB4),1.32 (active)
7,NFU1 C213 (UniProt Q9UMS0),0.895
8,ITSN2 C810 (UniProt Q9NZM3),0.0149
9,PRR12 C322 (UniProt Q9ULL5),0.259
10,BCLAF1 C688 (UniProt Q9NYF8),0.524
11,ITSN2 C1194 (UniProt Q9NZM3),-0.296
12,BCAP29 C171 (UniProt Q9UHQ4),1.1 (active)
13,SMYD3 C421 (UniProt Q9H7B4),0.00903
14,HNRNPUL1 C291 (UniProt Q9BUJ2),0.483
15,TANC1 C131 (UniProt Q9C0D5),0.487
16,ALG5 C194 (UniProt Q9Y673),0.233
17,SRRM2 C1480 (UniProt Q9UQ35),0.319
18,RACGAP1 C419 (UniProt Q9H0H5),0.303
19,EXOC6B C68 (UniProt Q9Y2D4),-0.0384
20,SAMHD1 C80 (UniProt Q9Y3Z3),0.175

row,Target,log2 ratio of iodoacetamide-alkyne labeling
1,GPATCH8 C569 (UniProt Q9UKJ3),0.815
2,UniProt Q9H1B7_C385,0.164
3,ZMYM2 C852 (UniProt Q9UBW7),0.581
4,DIS3 C213 (UniProt Q9Y2L1),0.313
5,PPAN C432 (UniProt Q9NQ55),0.73
6,DDX56 C286 (UniProt Q9NY93),0.51
7,BICC1 C621 (UniProt Q9H694),0.525
8,UNC45A C34 (UniProt Q9H3U1),0.0992
9,UniProt Q9NW64_C24,0.351
10,BAZ1B C953 (UniProt Q9UIG0),1.28 (active)
11,SRP68 C247 (UniProt Q9UHB9),0.197
12,MAP3K4 C163 (UniProt Q9Y6R4),0.0336
13,SEC63 C366 (UniProt Q9UGP8),-0.163
14,STRAP C305 (UniProt Q9Y3F4),0.0837
15,MED17 C110 (UniProt Q9NVC6),0.34
16,UBE2O C406 (UniProt Q9C0C9),1.46 (active)
17,UniProt Q9Y520_C223,0.239
18,OSBPL3 C203 (UniProt Q9H4L5),0.76
19,NCDN C4 (UniProt Q9UBB6),1.66 (active)
20,RDH14 C97 (UniProt Q9HBH5),0.228
